According to ChEMBL document CHEMBL3988442, “University of Dundee, Small-Polar-MMV Screening Library” (2021):

target: AMP-activated protein kinase, AMPK (Homo sapiens) (UniProt P54646+O43741+P54619+Q9UGJ0+Q9Y478+Q13131+Q9UGI9); experiment: AMP-dependent Kinase enzyme assay. An in vitro enzyme assay that detects ADP turnover that is directly proportional to AMPK activity. This uses naive AMPK that is activated during the assay with MK-8722; format: functional; parameters: scale not given: direction of the effect not stated beside the values; conditions: 30 µM

| Compound | Percent Effect [%] |
| --- | --- |
| COCCNC(=O)C(C)n1cc(Br)cn1 (stereo not drawn) | 1.52 |
| Cn1nccc1C1CCN(Cc2csc(-c3ncccn3)n2)CC1 | -7.27 |
| Cc1ccc(NS(=O)(=O)CC2=NC(=O)n3cccc3C2=O)cc1 | -2.73 |
| COc1ccc(C)cc1S(=O)(=O)NCC(c1cccn1C)N(C)C (stereo not drawn) | -12.1 |
| CSc1ccc(CNC(c2ccccc2)c2nccn2C)cc1 (stereo not drawn) | -4 |
| CCCNC(=O)N1CCN(Cc2cc(C)no2)CC1 | -8.42 |
| CN(Cc1ccco1)Cc1ccccc1CNC(=O)c1ccncc1 | 13.1 |
| CCc1c(C)sc(NC(=O)CN2CCN(CC)CC2)c1C(=O)OC | -2.07 |
| COc1ccc(CN(Cc2cncn2C)CC2CCCO2)cc1OC (stereo not drawn) | 11.9 |
| O=c1ccc(-c2cccs2)nn1CN1CCN(Cc2ccccc2)CC1 | 2.74 |
| COCC1Cn2nnc(-c3cnn(C)c3)c2CN1Cc1ccc(C)s1 (stereo not drawn) | 12 |
| CC1CCCCN1c1nc2c(c(=O)[nH]1)CCN(Cc1cccnc1)C2 (stereo not drawn) | 6.19 |
| O=C(Nc1ccccc1)C1CN(CC2CC2)CC12CCOCC2 (stereo not drawn) | 7.28 |
| COCCN1C[C@H]2CC[C@@]3(N=C(C)N(CC4CC4)C3=O)[C@H]2C1 | 1.81 |
| CC(C)c1cc(C(=O)N2CCN(Cc3ccsc3)CC2)n[nH]1 | -2.35 |
| CCc1c(C(=O)NC2CCS(=O)(=O)C2)cnn1-c1ccc(F)cc1 (stereo not drawn) | -2.59 |
| CS(=O)(=O)N1CCCC12CCCN(S(=O)(=O)c1cc(F)cc(F)c1)C2 (stereo not drawn) | 3.16 |
| COc1ccc(C2CCCCCN2S(=O)(=O)N(C)C)cc1 (stereo not drawn) | -11.6 |
| CC(Cn1ccnc1)NC(=O)NCCNC(=O)C(C)C (stereo not drawn) | -2.17 |
| O=C(NCCCn1cncn1)NCC(c1ccco1)N1CCCCC1 (stereo not drawn) | 2.22 |

| Compound | Percent Effect [%] |
| --- | --- |
| CNC(=O)c1cc2c(nc1NCC(C)C)CCN(S(=O)(=O)C1CC1)CC2 | 5.7 |
| COCCN(C)CC(=O)N1C[C@H]2CC[C@@H]1CN(C(=O)c1ccncc1)C2 | -2.28 |
| Cc1nn(CC(C)C)c(N(C)C)c1CNCc1cc2ccccc2[nH]1 | -5.31 |
| CN(C)Cc1ccnc(C2CCCN2Cc2ccncc2)n1 (stereo not drawn) | -5.08 |
| O=C([C@H]1COC[C@H]2CN(Cc3ccco3)C[C@H]21)N1CCCO1 | -1.75 |
| Cc1cc(C)c(CNC(=O)C2CCCN(c3cnccn3)C2)c(=O)[nH]1 (stereo not drawn) | -6.83 |
| COCCNC(=O)C[C@@H]1COC[C@H]2CN(C(=O)c3cnccn3)C[C@@H]12 | -4.71 |
| CN(C)[C@@H]1CCN(c2ncccn2)[C@H]1Cc1ccncc1 | -0.281 |
| CC(CNCc1ccncc1)Oc1ccccn1 (stereo not drawn) | -1.66 |
| COc1ncccc1CN1Cc2nnn(C)c2C(COCC2CC2)C1 (stereo not drawn) | 4.07 |
| Cc1noc2nc(C3CCN(Cc4ccncc4)CC3)cc(C(F)F)c12 | 1.21 |
| CSc1ncccc1C(=O)N1C[C@H]2CC[C@@H]1CN(c1cnccn1)C2 | 4.77 |
| CC(C(=O)Nc1ccc(N2CCCC2)nc1)n1ccnc1 (stereo not drawn) | -13.4 |
| Cc1ccc(Cl)cc1C(=O)N1CCC2(CC1)c1ccccc1[C@@H](N)[C@@H]2O | -7.41 |
| Cc1nc(CN2CCN(C(=O)c3ccn(C)c(=O)c3)CC2)cs1 | -4.58 |
| CNS(=O)(=O)c1ccc(C(=O)N2CCCC2c2ccccc2)o1 (stereo not drawn) | 2.8 |
| CS(=O)(=O)NCC1CCCCN1C(=O)Nc1cccnc1N1CCCC1 (stereo not drawn) | -38 |
| Cc1cccc(N2CCN(CCNC(=O)C(C)n3cncn3)CC2)c1 (stereo not drawn) | -8.42 |
| CCn1nc(CC(C)C)cc1C(=O)NCCCOC | 0.357 |

target: Sialic acid-binding Ig-like lectin 9 (Homo sapiens) (UniProt Q9Y336); experiment: Hs-Siglec9 ALPHAscreen SOP 20170721; parameters: scale not given: direction of the effect not stated beside the values; conditions: 10 µM
Sequence (Q9Y336 whole entry): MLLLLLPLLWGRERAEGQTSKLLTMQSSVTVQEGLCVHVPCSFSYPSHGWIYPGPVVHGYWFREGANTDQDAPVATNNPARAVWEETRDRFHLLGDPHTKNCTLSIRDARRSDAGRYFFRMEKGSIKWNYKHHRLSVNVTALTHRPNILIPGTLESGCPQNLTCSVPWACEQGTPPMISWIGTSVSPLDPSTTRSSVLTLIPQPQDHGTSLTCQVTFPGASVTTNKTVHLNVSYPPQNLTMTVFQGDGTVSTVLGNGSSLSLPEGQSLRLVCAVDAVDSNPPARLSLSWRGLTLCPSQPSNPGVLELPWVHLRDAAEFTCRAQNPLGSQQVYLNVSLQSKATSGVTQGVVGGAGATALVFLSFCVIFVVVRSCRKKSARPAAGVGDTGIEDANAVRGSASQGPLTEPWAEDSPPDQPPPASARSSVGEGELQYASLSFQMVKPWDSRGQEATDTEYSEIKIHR

| Compound | Percent Effect [%] |
| --- | --- |
| COCCNC(=O)C(C)n1cc(Br)cn1 (stereo not drawn) | 7.73 |
| Cn1nccc1C1CCN(Cc2csc(-c3ncccn3)n2)CC1 | 6.8 |
| Cc1ccc(NS(=O)(=O)CC2=NC(=O)n3cccc3C2=O)cc1 | 6.4 |
| COc1ccc(C)cc1S(=O)(=O)NCC(c1cccn1C)N(C)C (stereo not drawn) | 2.18 |
| CSc1ccc(CNC(c2ccccc2)c2nccn2C)cc1 (stereo not drawn) | 8.74 |
| CCCNC(=O)N1CCN(Cc2cc(C)no2)CC1 | -2.41 |
| CN(Cc1ccco1)Cc1ccccc1CNC(=O)c1ccncc1 | 4.84 |
| CCc1c(C)sc(NC(=O)CN2CCN(CC)CC2)c1C(=O)OC | 3.39 |
| COc1ccc(CN(Cc2cncn2C)CC2CCCO2)cc1OC (stereo not drawn) | 0.383 |
| O=c1ccc(-c2cccs2)nn1CN1CCN(Cc2ccccc2)CC1 | 1.22 |
| COCC1Cn2nnc(-c3cnn(C)c3)c2CN1Cc1ccc(C)s1 (stereo not drawn) | -1.82 |
| CC1CCCCN1c1nc2c(c(=O)[nH]1)CCN(Cc1cccnc1)C2 (stereo not drawn) | 3.8 |
| O=C(Nc1ccccc1)C1CN(CC2CC2)CC12CCOCC2 (stereo not drawn) | -3.04 |
| COCCN1C[C@H]2CC[C@@]3(N=C(C)N(CC4CC4)C3=O)[C@H]2C1 | -4.12 |
| CC(C)c1cc(C(=O)N2CCN(Cc3ccsc3)CC2)n[nH]1 | 15 |
| CCc1c(C(=O)NC2CCS(=O)(=O)C2)cnn1-c1ccc(F)cc1 (stereo not drawn) | -6.54 |
| CS(=O)(=O)N1CCCC12CCCN(S(=O)(=O)c1cc(F)cc(F)c1)C2 (stereo not drawn) | -10 |
| COc1ccc(C2CCCCCN2S(=O)(=O)N(C)C)cc1 (stereo not drawn) | 10.4 |
| CC(Cn1ccnc1)NC(=O)NCCNC(=O)C(C)C (stereo not drawn) | -3.21 |
| O=C(NCCCn1cncn1)NCC(c1ccco1)N1CCCCC1 (stereo not drawn) | -12.8 |

| Compound | Percent Effect [%] |
| --- | --- |
| CNC(=O)c1cc2c(nc1NCC(C)C)CCN(S(=O)(=O)C1CC1)CC2 | -6.06 |
| COCCN(C)CC(=O)N1C[C@H]2CC[C@@H]1CN(C(=O)c1ccncc1)C2 | 3.27 |
| Cc1nn(CC(C)C)c(N(C)C)c1CNCc1cc2ccccc2[nH]1 | 5.12 |
| CN(C)Cc1ccnc(C2CCCN2Cc2ccncc2)n1 (stereo not drawn) | 2.14 |
| O=C([C@H]1COC[C@H]2CN(Cc3ccco3)C[C@H]21)N1CCCO1 | 0.139 |
| Cc1cc(C)c(CNC(=O)C2CCCN(c3cnccn3)C2)c(=O)[nH]1 (stereo not drawn) | 10.1 |
| COCCNC(=O)C[C@@H]1COC[C@H]2CN(C(=O)c3cnccn3)C[C@@H]12 | 7.09 |
| CN(C)[C@@H]1CCN(c2ncccn2)[C@H]1Cc1ccncc1 | 0.217 |
| CC(CNCc1ccncc1)Oc1ccccn1 (stereo not drawn) | 5.01 |
| COc1ncccc1CN1Cc2nnn(C)c2C(COCC2CC2)C1 (stereo not drawn) | -3.49 |
| Cc1noc2nc(C3CCN(Cc4ccncc4)CC3)cc(C(F)F)c12 | -1.72 |
| CSc1ncccc1C(=O)N1C[C@H]2CC[C@@H]1CN(c1cnccn1)C2 | 7.96 |
| CC(C(=O)Nc1ccc(N2CCCC2)nc1)n1ccnc1 (stereo not drawn) | 11.1 |
| Cc1ccc(Cl)cc1C(=O)N1CCC2(CC1)c1ccccc1[C@@H](N)[C@@H]2O | 40.2 |
| Cc1nc(CN2CCN(C(=O)c3ccn(C)c(=O)c3)CC2)cs1 | -0.681 |
| CNS(=O)(=O)c1ccc(C(=O)N2CCCC2c2ccccc2)o1 (stereo not drawn) | 2.47 |
| CS(=O)(=O)NCC1CCCCN1C(=O)Nc1cccnc1N1CCCC1 (stereo not drawn) | 3.6 |
| Cc1cccc(N2CCN(CCNC(=O)C(C)n3cncn3)CC2)c1 (stereo not drawn) | -3.17 |
| CCn1nc(CC(C)C)cc1C(=O)NCCCOC | 4.91 |
